Test results from PubChem BioAssay (NCI).
The panel holds about 83,000 compounds, 20% with a hit somewhere; the sample as a whole holds those more often.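 Step 1: grow cells in 96-well plates. Step 2: add test compound at a single concentration. Step 3: incubate 48 h. Step 4: record percent growth.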 A number with no mark means an inactive call. The source made the active and inactive calls. The calls were made as follows: active = growth percent below 10; inactive = the rest.

Test system: MDA-MB-468 breast
Assay: NCI-60 one-dose screen, 48 h (100 = growth as untreated, 0 = no growth, -100 = all killed)
Details: 10 µM unless noted

| Structure (SMILES) | growth |
| --- | --- |
| NC(=O)c1cc([N+](=O)[O-])c(Cl)c([N+](=O)[O-])c1Cl | -84.9% (active) |
| C[C@]12CC[C@H]3[C@@H](CC=C4c5nc(N)sc5CC[C@@]43C)[C@@H]1CC[C@@H]2O | 91.2% |
| N#C[Se]CCN1C(=O)c2ccccc2C1=O | 20.4% |
| OCc1ccc2c(c1)OCO2 | 97.6% |
| C/C=C\C(=O)O[C@@H]1CC2O[C@@H]3C=C(C)C(=O)C[C@]3(C)[C@]1(C)[C@]21CO1 | -29.7% (active) |
| Nc1ccc(OCCNS(=O)(=O)c2cccc(S(=O)(=O)F)c2)c(Cl)c1 | 94.6% |
| CC[C@]12C=CCN3CC[C@@]4(c5ccc(OC)cc5N(C)[C@H]4[C@@](O)(C(=O)OC)[C@@H]1OC(=O)CCCN1CCN(CCCC(=O)O[C@@H]4[C@]5(CC)C=CCN6CC[C@@]7(c8ccc(OC)cc8N(C)[C@H]7[C@@]4(O)C(=O)OC)[C@@H]65)CC1)[C@@H]32 | -88.4% (active) |
| CCC1(C)CC(CCNCc2ccccc2O)(c2ccc(C)cc2)CCO1 (configuration not stated) | 110% |
| CC(C)(C)C(=O)OCOP(=O)(NCc1ccccc1)C1CCCN(O)C1=O (configuration not stated) | -0.478% (active) |
| CNC(=O)Oc1ccc(N(C)C)cc1C(C)C | 74.8% |
| O=C(O)c1[nH]c(=O)[nH]c(=O)c1F | 107% |
| O=C1c2ccccc2C(=O)N1[N+](=O)[O-] | 89.2% |
